# Measurements taken from PubChem BioAssay AID743356 (Broad Institute, 2014).
# Values without a mark were called inactive.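 Rule for the calls: active = compounds that cut cell viability with a fitted half-maximal dose no more than twice the top valid dose; inconclusive = flat curve inhibiting 30 to 70%, or a poor fit; inactive = the rest, including any rise in viability.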
# Assay: viability loss in A549 lung cells – cell-based, luminescence, dry powder, set 10, cytotoxicity control, dose response (AID 743356)
# Conditions: CellTiter-Glo ATP luminescence, 72 h; at 26 µM unless noted
row,Structure (SMILES),"max inhibition of viability %, hits give high values"
1,CCCCCCCC(=O)N1CC[C@@H]2[C@@H](CO)N(C)c3ccc(-c4cccc(F)c4)cc3[C@@H]21,20.6% [at 0.006 µM]
2,CN1c2ccc(-c3ccc(F)cc3)cc2[C@H]2[C@H](CCN2C(=O)Nc2ccc(F)cc2)[C@H]1CO,18.3% [at 0.05 µM]
3,CN1c2ccc(-c3cccc(F)c3)cc2[C@H]2[C@H](CCN2C(=O)Cc2cccnc2)[C@H]1CO,-2.44%
4,CN(C)C(=O)c1ccc(N2CCN(C(=O)c3ccc4c(c3)OCO4)CC2)cc1,10.1% [at 0.1 µM]
5,CNS(=O)(=O)c1ccc(N2CCN(C(=O)c3ccc4c(c3)OCO4)CC2)cc1,21.4% [at 0.003 µM]
6,COc1ccccc1NC(=O)N1CC[C@@H]2[C@@H](CO)N(C)c3ccc(-c4cccc(F)c4)cc3[C@@H]21,-10.1% [at 23.5 µM]
7,CN1c2ccc(-c3cccc(F)c3)cc2[C@@H]2[C@@H](CCN2C(=O)c2ccc3c(c2)OCO3)[C@H]1CO,-9.13%
8,CN1c2ccc(-c3ccc(F)cc3)cc2[C@H]2[C@H](CCN2C(=O)Nc2cc(F)ccc2F)[C@H]1CO,-3.91% [at 23.5 µM]
9,CN1c2ccc(-c3cccc(F)c3)cc2[C@H]2[C@H](CCN2C(=O)Nc2ccccc2F)[C@H]1CO,-15.8% [at 23.5 µM]
10,CC(=O)c1ccc(N2CCN(C(=O)c3ccc4c(c3)OCO4)[C@H](C)C2)cc1,9.13% [at 12 µM]
11,COc1ccccc1C(=O)N1CCN(c2ccc(C(C)=O)cc2)CC1,13.9% [at 0.012 µM]
12,CC(=O)c1ccc(N2CCN(C(=O)c3ccccc3Cl)CC2)cc1,15.7% [at 0.195 µM]
13,CN1c2ccc(-c3ccc(F)cc3)cc2[C@H]2[C@H](CCN2C(=O)Cc2ccccn2)[C@H]1CO,-16.3%
14,CC(=O)c1ccc(NCCNC(=O)c2ccc3c(c2)OCO3)cc1,9.33% [at 0.0007 µM]
15,CN1c2ccc(-c3cccc(F)c3)cc2[C@H]2[C@H](CCN2C(=O)c2ccc3c(c2)OCO3)[C@@H]1CO,-9.58%
16,COc1ccc(NC(=O)N2CC[C@@H]3[C@@H](CO)N(C)c4ccc(-c5ccc(F)cc5)cc4[C@@H]32)cc1,-9.64%
17,COc1ccccc1NC(=O)N1CC[C@@H]2[C@@H](CO)N(C)c3ccc(-c4ccc(F)cc4)cc3[C@@H]21,13.3% [at 0.0015 µM]
18,CC(=O)c1ccc(N2CCN(C(=O)c3ccc4c(c3)OCO4)CC2)cc1,20.5% [at 0.8 µM]
19,COC(=O)c1ccc(N2CCN(C(=O)c3ccc4c(c3)OCO4)CC2)cc1,15.6% [at 0.1 µM]
20,COc1cccc(NC(=O)N2CC[C@@H]3[C@@H](CO)N(C)c4ccc(-c5cccc(F)c5)cc4[C@@H]32)c1,-9.56%
21,CNC(=O)c1ccc(N2CCN(C(=O)c3ccc4c(c3)OCO4)CC2)cc1,-22.9% [at 0.0015 µM]
22,COCC(=O)N1CC[C@@H]2[C@@H](CO)N(C)c3ccc(-c4cccc(F)c4)cc3[C@@H]21,-10.3%
23,CN1c2ccc(-c3cccc(F)c3)cc2[C@H]2[C@H](CCN2C(=O)CCCCCCC(=O)O)[C@H]1CO,-12.9%
24,CC(=O)c1ccc(N2CCN(C(=O)c3ccccc3F)CC2)cc1,10.7% [at 0.012 µM]
25,CC(C)NC(=O)N1CC[C@@H]2[C@@H](CO)N(C)c3ccc(-c4cccc(F)c4)cc3[C@@H]21,14.2% [setting not given]
26,CCCNC(=O)N1CC[C@@H]2[C@@H](CO)N(C)c3ccc(-c4ccc(F)cc4)cc3[C@@H]21,-28.2% [at 0.38 µM]
27,CN1c2ccc(-c3cccc(F)c3)cc2[C@H]2[C@H](CCN2C(=O)Cc2ccccc2)[C@H]1CO,-6.91% [at 23.5 µM]
28,COc1ccc(NC(=O)N2CC[C@@H]3[C@@H](CO)N(C)c4ccc(-c5cccc(F)c5)cc4[C@@H]32)cc1,-13.8% [at 0.0235 µM]
29,CN1c2ccc(-c3cccc(F)c3)cc2[C@@H]2[C@@H](CCN2C(=O)c2ccc3c(c2)OCO3)[C@@H]1CO,-3.11%
